Consider 12 compounds from PubChem BioAssay (NCI).

Test systems include NCI-H23 lung; NCI-H226 lung; NCI-H322M lung; HOP-62 NSCLC; NCI-H460 lung; HOP-92 NSCLC; NCI-H522 lung; A549/ATCC NSCLC; 786-0 renal; COLO 205 colon.
Common to all, as to test: NCI-60 one-dose screen, 48 h (100 = growth as untreated, 0 = no growth, -100 = all killed)
Details in all cases: 10 µM unless noted

Structures are written as SMILES. The panel holds about 83,000 compounds, 20% with a hit somewhere; the sample as a whole holds those more often.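 Each cell line was grown in a 96-well plate and treated with one concentration of compound for 48 hours. Values below 10 were considered active.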 Values without a mark were called inactive. Active and inactive are the calls of the source.

Take `CCCCCOC(=O)c1c(C)[nH]c(/C=C2\N=C(c3ccc[nH]3)C=C2OC)c1C`: the growth in the test with NCI-H23 lung was -59.1% (active); in the test on NCI-H226 lung, -74.8% (active); in the test with NCI-H322M lung, -17.8% (active); with HOP-62 NSCLC, -17.8% (active); with NCI-H460 lung, 4.97% (active); in the test on HOP-92 NSCLC, -20.5% (active). Moreover, the growth in the test on NCI-H522 lung is -56.7% (active); in the test on A549/ATCC NSCLC, -1.61% (active); in the test with 786-0 renal it was -16.9% (active); in the test on COLO 205 colon it was -88.2% (active).

As for `O=C1Nc2ccccc2/C1=C/c1nc2ccccc2c(=O)[nH]1`, the growth in the test on NCI-H23 lung is 75.8%; in the test on NCI-H226 lung, 94.5%; in the test on NCI-H322M lung, 101%; with HOP-62 NSCLC, 76.3%; with NCI-H460 lung, 95.1%; in the test with HOP-92 NSCLC, 94.1%. Moreover, the growth was 94.1% in the test on NCI-H522 lung, 100% in the test with A549/ATCC NSCLC, 104% in the test with 786-0 renal and 117% in the test with COLO 205 colon.

On to `CCCc1c(OC(=O)c2ccccc2)nc2[nH]c(=O)sc2c1C`, for which the growth in the test with NCI-H23 lung is 99%; in the test with NCI-H226 lung, 89.9%; with NCI-H322M lung, 101%; in the test with HOP-62 NSCLC, 95.6%; in the test with NCI-H460 lung, 103%; in the test with HOP-92 NSCLC, 93.3%. The growth is 87.4% with NCI-H522 lung, 99.6% in the test on A549/ATCC NSCLC, 106% with 786-0 renal and 101% with COLO 205 colon.

Regarding `C=CCOC(=O)Nc1cccn([C@H](Cc2ccccc2)C(=O)NCCC(C)C)c1=O`, the growth with NCI-H23 lung was 89.7%; in the test with NCI-H226 lung it was 82%; in the test with NCI-H322M lung it was 103%; in the test with HOP-62 NSCLC, 104%; with NCI-H460 lung, 105%; with HOP-92 NSCLC, 87.5%. Moreover, the growth in the test on NCI-H522 lung is 99.5%; with A549/ATCC NSCLC it was 97.9%; in the test on 786-0 renal it was 112%; in the test with COLO 205 colon, 110%.

For the compound `Cc1ccc(C)n1-c1ccccc1-n1c(C)ccc1C`, the growth with NCI-H23 lung was 107%; in the test with NCI-H226 lung, 97.8%; in the test with NCI-H322M lung, 99.9%; in the test on HOP-62 NSCLC, 112%; in the test with NCI-H460 lung, 105%; in the test on HOP-92 NSCLC it was 92.4%. For the same compound, the growth in the test with NCI-H522 lung was 96.5%; in the test on A549/ATCC NSCLC, 101%; in the test with 786-0 renal, 101%; in the test on COLO 205 colon, 114%.

With `O=C1/C(=C/c2ccccc2Br)COc2ccc(O)cc21`, the growth with NCI-H23 lung is 92.5%; in the test on NCI-H226 lung it was 100%; in the test with NCI-H322M lung it was 93.8%; in the test with HOP-62 NSCLC it was 88.9%; in the test with NCI-H460 lung, 95.3%; in the test on HOP-92 NSCLC it was 104%. Besides, the growth in the test on NCI-H522 lung was 31.3%; in the test with A549/ATCC NSCLC, 86.4%; in the test on 786-0 renal, 73%; with COLO 205 colon it was 100%.

Take `CCSC(SCC)c1ccc(Cl)cc1`: the growth is 95.1% in the test on NCI-H23 lung; 102% in the test on NCI-H226 lung; 123% in the test on NCI-H322M lung; 98.5% in the test on HOP-62 NSCLC; 103% in the test on NCI-H460 lung; 101% in the test on HOP-92 NSCLC. Moreover, the growth with NCI-H522 lung is 107%; with A549/ATCC NSCLC, 102%; in the test with 786-0 renal, 110%; in the test with COLO 205 colon it was 117%.

Take `O=C(O)c1cn(C2CC2)c2cc(N3CCN(Cc4ccc5ccccc5c4O)CC3)c(F)cc2c1=O`: the growth was 26.4% in the test on NCI-H23 lung; 9.01% (active) with NCI-H226 lung; 23.4% with NCI-H322M lung; -31% (active) in the test on HOP-62 NSCLC; 6.73% (active) with NCI-H460 lung; -6.42% (active) in the test with HOP-92 NSCLC. Moreover, the growth in the test on NCI-H522 lung was 24.8%; in the test with A549/ATCC NSCLC it was -23.4% (active); with 786-0 renal, 38.3%; in the test with COLO 205 colon, 33.4%.

For the compound `CCCn1cc2c(=O)nc3sc(Cc4ccccc4)c(C)n3c2n1`, the growth in the test with NCI-H23 lung was 103%; in the test on NCI-H226 lung, 107%; in the test on NCI-H322M lung, 98.5%; in the test on HOP-62 NSCLC it was 102%; in the test on NCI-H460 lung it was 101%; with HOP-92 NSCLC it was 88.4%. Besides, the growth with NCI-H522 lung was 75%; with A549/ATCC NSCLC, 83.5%; with 786-0 renal, 99.1%; in the test on COLO 205 colon, 109%.

For the compound `COc1cc(/C=C2/C=C(c3ccccc3)N(CCc3ccc(S(N)(=O)=O)cc3)C2=O)cc(OC)c1OC`, the growth in the test on NCI-H23 lung was 103%; in the test with NCI-H226 lung, 94.6%; with NCI-H322M lung it was 100%; with HOP-62 NSCLC, 94%; in the test with NCI-H460 lung, 105%; with HOP-92 NSCLC, 41.9%. In addition, the growth is 81.3% in the test with NCI-H522 lung, 86.4% in the test with A549/ATCC NSCLC, 85.5% in the test with 786-0 renal and 108% in the test with COLO 205 colon.

For `Cc1c(O)cc(-c2cnc(Nc3ccccc3)s2)c(O)c1C`, the growth with NCI-H23 lung is 87.1%; in the test on NCI-H226 lung, 98.6%; with NCI-H322M lung, 96.6%; in the test on HOP-62 NSCLC, 97.4%; in the test with NCI-H460 lung it was 99.3%; with HOP-92 NSCLC, -64.4% (active). Moreover, the growth is 83.4% with NCI-H522 lung, 93.1% in the test with A549/ATCC NSCLC, 107% in the test with 786-0 renal and 107% with COLO 205 colon.

Take `Clc1ccc2c(NC3CCC(N4CCOCC4)CC3)ccnc2c1` (stereo not given): the growth was 62.2% with NCI-H23 lung; 68.9% in the test on NCI-H226 lung; 101% in the test with NCI-H322M lung; 66.7% with HOP-62 NSCLC; 81.8% in the test on NCI-H460 lung; 48.7% in the test on HOP-92 NSCLC. Further, the growth was 80.8% in the test on NCI-H522 lung, 74.5% in the test on A549/ATCC NSCLC, 70.6% in the test on 786-0 renal and 81.4% with COLO 205 colon.
